In all, about 1,500 compounds went through this assay and about 1,400 (93%) were called active. The rule behind the calls is not given here. The set was probably picked from earlier hits. Not all results are given here. Measured potencies and affinities stand elsewhere.
Experiment: viability of PTEN-deleted HCT116 cells – cell-based, HCT116 PTEN knockout, dose response (AID 1047)
Conditions: CellTiter-Glo, 60 h; series mostly up to 30 µM

SMILES | outcome
CCOC(=O)c1c(C2COc3ccccc3O2)csc1NC(=O)c1ccccc1 (stereo not given) | inactive
O=C(CSc1ncnc2c1nnn2-c1ccc(F)cc1)NCC1CCCO1 (stereo not given) | inactive
COC(=O)Nc1nc2c(s1)CCCC2 | inactive
Cc1cc(C)c2c(=O)n(CC(=O)NCCCN3CCOCC3)sc2n1 | inactive
CN1/C(=C\C(=S)NC(=O)c2ccc([N+](=O)[O-])cc2)C(C)(C)c2ccccc21 | inactive
COc1ccc(NC(=O)CCCn2c(=O)c3sccc3n(Cc3ccccc3)c2=O)cc1 | inactive
COC(=O)C1=C(C)N(Cc2ccco2)C(=O)N[C@@H]1c1cccc(C(F)(F)F)c1 | inactive
CC(C)(C)c1ccc(CNc2ccc([N+](=O)[O-])cn2)cc1 | inactive
Cc1cc(Nc2ccccc2)nn1C(=O)c1ccccc1 | inactive
O=C(NCCOc1ccccc1)C(c1ccccc1)c1ccccc1 | inactive
COc1ccc(C(=O)CCN2CCCCCC2)cc1 | inactive
CCCCNS(=O)(=O)c1ccc2nc(-c3cccnc3)cc(C(=O)NC3CC3)c2c1 | inactive
CCN(CC)S(=O)(=O)c1ccc(-c2nnc(SCc3nnc(-c4ccccc4)o3)o2)cc1 | inactive
C=C1C(O)C[C@H]2C(=C)CCC3[C@H](OC(=O)[C@]3(O)CO)[C@@H]12 (stereo not given in full) | inactive
O=S(=O)(c1cccc2ccccc12)N1CCSC1 | inactive
COCCn1c(=NC(=O)CSCC(=O)Nc2cc(C)on2)sc2cc(C(=O)OC)ccc21 | inactive
O=C(CCNc1cc(Cl)cc(Cl)c1)c1ccco1 | inactive
c1ccc(-c2cc3n(c2)CCc2ccccc2-3)cc1 | inactive
[N-]=[N+]=NC1C[C@H](n2ccc(=O)[nH]c2=O)O[C@@H]1CO (stereo not given in full) | inactive
O=C(Nc1cccc(C(F)(F)F)c1)NC1CCCCC1 | inactive

— PubChem BioAssay AID1047 (SRMLSC, 2008)
